Test results published in PubChem BioAssay (NCI).
Compounds without any hit were thinned out: in the full panel of roughly 83,000, 20% have a hit.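 For each line, cells grew in 96-well plates with the test compound present at a single concentration for 48 hours.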 The source made the active and inactive calls. Rule for the calls: active = growth percent below 10; inactive = the rest.

Test system: HL-60(TB) leukemia
Assay: NCI-60 one-dose screen, 48 h (100 = growth as untreated, 0 = no growth, -100 = all killed)
Conditions: 10 µM unless noted

Row | Compound | growth
1 | CC1(C)CC[C@]2(C(=O)O)CC[C@]3(C)C(=CC[C@@H]4[C@@]5(C)C/C(=C/c6cccnc6)[C@H](O)C(C)(C)[C@@H]5CC[C@]43C)[C@@H]2C1 | -8.82% [100 µM] (active)
2 | CCOC(=O)/C=C1\S/C(=N\Nc2cc(=O)[nH]c3ccc(Br)cc23)N(c2ccccc2)C1=O | -12.1% (active)
3 | CC1C(/C=N/Nc2ccccc2)C(C#N)(C#N)C1(C#N)C#N (centres undefined) | 54.3% (inactive)
4 | NS(=O)(=O)N(c1cc(C(F)(F)F)cc(C(F)(F)F)c1)C1CCN(Cc2ccc(F)cc2)CC1 | 26.3% (inactive)
